Compound activity from PubChem BioAssay.
Rows were chosen to be rich in hits. Some 1.1% of all compounds tested hit in one or more screens of this group.
PTAP TSG101 blk: qHTS Assay for Iinhibitors of HIV-1 Budding by Blocking the Interaction of PTAP/TSG101; Tumor susceptibility gene 101 protein (Homo sapiens), Q99816; Fluorescence polarization, FITC-PTAP peptide / Tsg101 binding; Potency, µM (titrated, usually from 115 µM), for inactives: at the highest dose activity change, negative = inhibition, usual class: inhibitors; 340,000 tested, under 10 active; active = well fitted inhibition curve with a large enough effect in the main read-out, with a control signal flat, not every such curve was filed as active; inconclusive = small, poorly fitted or top-dose-only effect, or effect the other way, or a change in a side signal; inactive = no such curve, though single readings can be large or run the other way; note: % of control where 0% means no effect
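Tsg101 binding domain (10 uM final) was mixed with compound and a FITC-labeled PTAP peptide (50 nM final) in HEPES pH 7.5 buffer with NaCl, Tween 20, EDTA and TCEP; fluorescence polarization was read after 20 min at r.t.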
Eya2 inh: qHTS Assay for Inhibitors of the Phosphatase Activity of Eya2; Protein phosphatase EYA2 (Homo sapiens), O00167; recombinant Eya2, OMFP fluorescence dephosphorylation (OMFP is methylfluorescein phosphate); Potency, µM (highest dose often 76.9 µM), without a hit: top-dose activity, negative = inhibition, actives largely listed as inhibitors; 330,000 compounds, 0.006% hits; AID 488837, 2010; note: % is set by controls: 0 for no effect and ±100 for the full control effect
Target sequence (O00167 whole entry, looked up): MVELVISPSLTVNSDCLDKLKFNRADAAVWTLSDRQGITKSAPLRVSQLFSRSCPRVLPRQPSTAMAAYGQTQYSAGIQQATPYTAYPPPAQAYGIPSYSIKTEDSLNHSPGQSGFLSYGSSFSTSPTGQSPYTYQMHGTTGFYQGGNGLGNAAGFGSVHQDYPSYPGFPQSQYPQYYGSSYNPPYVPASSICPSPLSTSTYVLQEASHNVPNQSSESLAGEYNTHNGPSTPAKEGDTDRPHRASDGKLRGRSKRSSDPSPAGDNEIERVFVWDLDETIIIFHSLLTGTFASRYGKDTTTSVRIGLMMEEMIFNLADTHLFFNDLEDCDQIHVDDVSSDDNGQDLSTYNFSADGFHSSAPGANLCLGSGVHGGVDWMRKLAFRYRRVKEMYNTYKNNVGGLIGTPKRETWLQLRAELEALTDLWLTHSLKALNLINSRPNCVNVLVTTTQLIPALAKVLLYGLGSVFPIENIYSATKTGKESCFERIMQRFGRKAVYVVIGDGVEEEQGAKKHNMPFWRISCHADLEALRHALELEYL
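Eya2 (0.2 uM) preincubated 10 min at ambient with compound, then OMFP substrate added at 50 uM; 10 min reaction in 50 mM HEPES pH 7.5, 50 mM NaCl, 5 uM MgCl2, 0.05% BSA, 1 mM DTT. Fluorescence read at Ex 485/Em 525 nm.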
USP2a block: qHTS Assay for Inhibitors of Ubiquitin-specific Protease USP2a Using CHOP2 as the Reporter; USP2 core, Ub-CHOP2 coupled fluorogenic reporter, 485/531; 330,000 compounds, 0.01% hits; Potency, µM (titrated, usually from 38.3 µM), for inactives: top-dose activity change, negative = inhibition, hits mostly inhibitors; Ubiquitin carboxyl-terminal hydrolase 2 (Homo sapiens), O75604;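 note: plate controls were DMSO wells for no effect and full inhibition by NEM control for full effect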
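USP2 core (10nM final) preincubated 30min RT with compound in 20mM Tris-HCl pH 8.0, 2mM CaCl2, 2mM beta-mercaptoethanol, 0.05% CHAPS; 25nM Ub-CHOP2 plus 25nM reporter substrate added, fluorescence (Ex485/Em531) read after 60min.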
12-LOX inh: Primary qHTS assay for inhibitors of human arachidonate 12S-lipoxygenase (ALOX12): Round 2; purified 12hLO, xylenol orange hydroperoxide absorbance; AID 1671190, 2021; 580,000 compounds, 1.1% hits; Potency, µM (doses to about 108 µM), for the others: at the top dose activity change, negative = inhibition, actives largely listed as inhibitors; Polyunsaturated fatty acid lipoxygenase ALOX12 (Homo sapiens), P18054; note: % is set by controls: 0 for no effect and ±100 for the full control effect
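Purified human 12hLO (150 nM final) in 25 mM Hepes, 0.01% Triton X-100, pH 7.0 was preincubated 15 min at room temperature with compound. Then 40 uM arachidonic acid was added, 30 min. Hydroperoxide was read by Fe-XO absorbance ratio 573/405 nm.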
An asterisk follows results filed as active; ? = inconclusive; / = no result shown; [ ] = dose if it differs, or a comment. Unless noted, calls come from the whole dose curve; as a rule, active = well fitted curve in the direction sought with a large enough effect; inconclusive = small, poorly fitted or top-dose-only effect, or another doubt; inactive = no such curve, though single readings can be large; an effect the other way counts as inactive or inconclusive. Potency is the fitted concentration of half-maximal effect.

SMILES	PTAP TSG101 blk	Eya2 inh	USP2a block	12-LOX inh
COc1cccc(Nc2cnc3ccc(-c4ccccc4OC)nn23)c1	/	/	/	-8.9%[176 µM]
O=C(NC1CC1)c1cc(-c2ccccc2)nc2ccccc12	/	/	/	-6.4%
O=C(OCC(=O)N1N=C(c2ccc(Cl)cc2)CC1c1ccco1)c1ccco1 (stereo unspecified)	1.2%	2.7%	-0.2%	-19.5%
Cc1ccc(S(=O)C(c2ccccc2)c2ccccc2)cc1 (stereo unspecified)	1.6%	/	/	22.4µM*
CCOc1ccc(C(=O)C(C)OC(=O)c2ccc(OCC(N)=O)cc2)cc1 (stereo unspecified)	/	/	/	-27.8%
CS(=O)(=O)Nc1cccc(NC(=O)c2ccc(-n3ccnc3)c3ccoc23)c1	/	/	/	10µM*
CC(C)c1nc2c(c(-c3ccc(O)cc3)n1)CN(CC1CCCCC1)CC2	/	/	/	-17.9%
COc1ccc(COC(=O)N/C=C/c2ccco2)cc1	-5.2%	0.1%	1.8%	?
O=C(O)CCNc1c(-c2ccc(F)cc2)nc2cnccn12	/	/	/	35.5µM*
CC1(OC(=O)c2cccs2)C(=O)C=C2C=C(C3CC3)OC=C2C1=O (stereo unspecified)	-7.3%	/	/	?
CNc1nc(-c2cccnc2)nc2ccccc12	/	/	/	-38.6%
O=C(Nc1nccs1)[C@@H]1C[C@H](c2ccc(F)cc2)N(Cc2ccccc2Cl)C1	/	/	/	4.7%[176 µM]
CCOc1cc(N2CCOCC2)c(OCC)cc1NC(C)C(=O)N1CCC(C)CC1 (stereo unspecified)	-7.6%	-4.5%	1.3%	35.5µM*
CC1CCCC(NC(=S)NC(=O)c2ccccc2Br)C1C (stereo unspecified)	-0.5%	-1.9%	-7.3%	22.4µM*
COc1ccc(NC(=O)c2cccc3c2CCN3C(=O)c2ccc(F)cc2)c(OC)c1	/	/	/	41.6%
CN(C)C(CNC(=O)c1cc(-c2ccco2)nc2ccccc12)c1ccccc1 (stereo unspecified)	-11.4%	-12.4%	-1.6%	10µM*
CC(CN1CCCCC1)NC(=O)c1scnc1-c1ccccc1 (stereo unspecified)	/	/	/	5.62µM*
Cc1cccc(C)c1-n1nnnc1SCC(=O)c1ccc(Br)s1	/	/	/	-27.8%
C#CCNC(=O)C1CN(c2ccccc2)C(=O)N1 (stereo unspecified)	/	/	/	-5.7%[176 µM]
O=c1[nH]c2ccc(-c3csc(Nc4ccc(Cl)cc4)n3)cc2o1	/	/	/	-86.5%
Cc1cc(C)cc(NC(=S)NCCc2ccccc2)c1	/	/	/	45.4%
CC1(NC(=O)C2CC2)CN(Cc2nc(-c3ccccc3OCc3ccccc3)cs2)C1	/	/	/	0.1%[176 µM]
O=[N+]([O-])c1ccc(N2N=C(c3ccccc3)CC2c2ccccc2O)cc1 (stereo unspecified)	/	2.2%	0.0%	25.1µM*
CC(C)(C)c1ccc(-c2cc3ccccn3c2)cc1	/	/	/	22.4µM*
COC(=O)[C@H](CC(C)C)N(Cc1cn(CC2CCCCC2)nn1)S(=O)(=O)c1ccccc1Br	/	/	/	5.62µM*
SMILES	PTAP TSG101 blk	Eya2 inh	USP2a block	12-LOX inh
COc1ccc2c(c1)OC[C@H]1[C@H]2N2C(=O)CN(Cc3ccc(C)cc3)C(=O)[C@@]2(C)[C@H]1c1ccccc1	-3.8%	-6.3%	-0.3%	-29.1%
Fc1ccc(-c2ccc3ncc(Nc4ccncc4)n3n2)cc1	/	/	/	19.9%[176 µM]
CCS(=O)(=O)N1CC2(CN(C(=O)Cc3ccccn3)[C@@H](CO)c3[nH]c4cc(OC)ccc4c32)C1	/	/	/	-27.7%
c1cc(-c2cc(-c3ccc4cn[nH]c4c3)cn3cncc23)ccn1	/	/	/	4.2%[176 µM]
O=C(c1cc(Cl)ccc1Cl)N1CCN(c2cc(-c3cccs3)[nH]n2)CC1	/	/	/	-0.3%
COc1ccc(C2=Nc3ccccc3N(C(=O)c3ccc4c(c3)OCO4)C2C(=O)NCc2ccccc2)cc1 (stereo unspecified)	/	/	/	-23.2%
CC1CCN(S(=O)(=O)c2ccc3c(c2)C(Cl)(Cl)C(=O)N3)CC1	/	/	/	39.8µM*
COc1cccc(-c2noc(NCc3cccc(Cl)c3)n2)c1OC	/	/	/	11.3%
O=C(c1ccc(Cl)cc1)N1CC2(CCN(Cc3ccc(Cl)cc3)C2)Cc2ccccc21 (stereo unspecified)	/	/	/	2µM*
CCCC(=O)Nc1nc2ccc(OCC)cc2s1	1.1%	3.8%	0.0%	-8.2%
COc1ccccc1NC(=O)C(Cc1ccc(Cl)cc1)c1nn[nH]n1 (stereo unspecified)	-3.3%	-6.3%	-2.1%	0.0%
N#Cc1nc(-c2cccc3ccccc23)oc1NCc1ccc2c(c1)OCO2	/	/	/	31.6µM*
COC(=O)[C@@H]1Cc2c([nH]c3ccccc23)[C@H]2C[C@@H](N3CCOCC3)C[C@@H](c3ccc(C(F)(F)F)cc3)N21	/	/	/	-17.2%
COc1ccc(NC(=S)N/N=C2/CCCc3c(C)cc(C)cc32)cc1	-2.5%	15.4%	0.0%	0.0%
Cc1ccc(N/N=C/c2cccnc2)cc1	0.0%	-17.4%	0.2%	39.8µM*
CC(C)NC(=S)NC(c1ccccc1)(c1ccccc1)c1ccccc1	2.6%	-3.1%	-2.8%	39.8µM*
CCCC(=O)OCC	/	/	/	-1.1%[176 µM]
Cc1ccc(N2C(=O)[C@@H]3[C@H](C2=O)C2CCCN2[C@@H]3C(=O)c2ccccc2)cc1 (stereo partly specified)	-12.9%	-5.7%	4.8%	44.7µM*
Cc1cccc(NC(=S)N/N=C2/CCCCc3ccccc32)c1	-4.7%	-1.6%	-0.3%	31.6µM*
CN1CCOC(CNC(=O)Cc2ccccc2F)C1 (stereo unspecified)	/	/	/	12.9%
O=S(=O)(N[C@@H]1C[C@H](Cn2cc(-c3cccnc3)nn2)[C@@H](O)[C@H]1O)c1ccccc1	/	/	/	20µM*
O=C1NN(c2cccc(Br)c2)C(=O)/C1=C\c1ccccc1	-4.8%	-6.2%	2.3%	5.62µM*
Cc1cccc(C(=O)NC(=S)Nc2ccc(S(=O)(=O)N3CCN(C)CC3)cc2)c1	-1.6%	2.3%	-1.3%	?
